# From PubChem BioAssay
# AMA1 RON2 block – AMA1-RON2 (P. falciparum) interaction inhibition | Potency, µM (highest dose often 58.2 µM), inactives show top-dose activity change, negative = inhibition, usual class: inhibitors | AlphaScreen AMA1-biotinylated RON2 peptide binding | 360,000 compounds, 0.2% hits;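 further: potency means the concentration at half of the fitted maximal effect; 0% = vehicle wells and -100% = peptide control; nearly all actives have a fitted effect of over 45% in size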
#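 AMA1 (3D7) with his tag at 25 nM final met compounds first, then biotinylated RON2 peptide at 25 nM; detection used donor plus acceptor beads, 10 µg/mL apiece, read by AlphaScreen after 30 min at room temperature.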
# Shiga inhibitor – Shiga toxin inhibition; Vero cells, Shiga toxin protein synthesis inhibition reporter; inhibition, % at 38.7 µM; 290,000 compounds, 9.2% hits; in the data active means inhibition mostly above about 28%, no sharp cut-off; inactive means mostly below about 43%; further: 0% is about no effect
# SARS PLpro yeast – SARS-CoV PLP inhibition in yeast; S. cerevisiae expressing SARS-CoV PLpro, growth rescue; Potency, µM (titrated, usually from 32.9 µM), without a hit: at the highest dose activity, positive = growth rescue, usual class: activators; 330,000 compounds, 0.19% hits; AID 485353; calls by dose curve; further: potency means the concentration at half of the fitted maximal effect; 0% is about no effect; nearly all actives have a fitted effect of over 55% in size
# CHX counter – affects cycloheximide protein synthesis inhibition readout, counter-screen; cell reporter, cycloheximide protein synthesis inhibition counterscreen; max response, %; 300,000 compounds, 12% hits; in the data active means max response mostly above about 13%, no sharp cut-off; inactive means mostly below about 14%; further: read at 38.3 µM for the half of the compounds with a filed dose; 0% is about no effect
# Pf growth 96h – inhibits malaria parasite growth, 96 h | 320,000 compounds, 6.9% hits | Potency, µM (titrated, usually from 28.7 µM), for the others: at the top dose activity change, negative = inhibition, hits mostly inhibitors | P. falciparum luciferase reporter growth, 96 h; further: potency means the concentration at half of the fitted maximal effect; on the % scale 0 is the no-effect control and ±100 the full control effect
#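 P. falciparum expressing integrated firefly luciferase, in erythrocytes at 2% hematocrit, 0.05% parasitemia, incubated with compounds 96 h at 37 C, 5% CO2. Growth inhibition read as loss of luminescence; two-generation exposure targets delayed-death apicoplast inhibitors.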
# Pf growth 48h – P. falciparum growth inhibition at 48 hours (one generation). P. falciparum luciferase growth in erythrocytes, 48 h. Potency, µM (top dose mostly 28.7 µM), inactives show top-dose activity change, negative = inhibition, actives largely listed as inhibitors. 310,000 compounds, 5.9% hits; further: potency means the concentration at half of the fitted maximal effect; on the % scale 0 is the no-effect control and ±100 the full control effect
#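 Cell-based growth assay: transgenic P. falciparum expressing firefly luciferase, cultured in red cells within RPMI 1640 containing 0.5% w/v Albumax, 24 mM bicarbonate and gentamycin. A drop in luciferase activity indicates inhibition.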
# Starred values were filed as active, the others as inactive; i = inactive; u = inconclusive; x = no result shown; + = active, no number; [ ] = remark or other dose. Rows were chosen to be rich in hits. Some 19% of all compounds tested hit in one or more screens of this group. Unless noted, the call rests on the fitted dose curve; in most records, active means well fitted curve in the direction sought with a large enough effect; inconclusive means small, poorly fitted or top-dose-only effect, or another doubt; inactive means no such curve, though single readings can be large; an effect the other way counts as inactive or inconclusive.
SMILES,AMA1 RON2 block,Shiga inhibitor,SARS PLpro yeast,CHX counter,Pf growth 96h,Pf growth 48h
COc1ccccc1N1C(=O)C2C3C=CC(CC3)C2C1=O (stereo unspecified),21.7%,-5.5,4.2%,-2.4,-24.3%,10.4µM*
CN1C[C@H]2CON(C)[C@H]2C[C@H]1c1cccc(-c2ccccc2)c1,1.5%,x,x,x,x,x
O=C(CCC(=O)N1CCN(c2ccc(F)cc2)CC1)N1CCN(c2ccc(F)cc2)CC1,-0.6%,-5.2,-7.9%,-2.4,u,-14.3%
CC(=O)NN1C(=O)c2ccccc2NC1c1ccc(N(C)C)cc1 (stereo unspecified),78.1%,45.3,-0.8%,23.5,u,23.0%
COCCN(C(=O)c1ccco1)c1nnc(-c2ccc(F)cc2)s1,27.4%,44.4,-1.8%,23.4*,283.7%,45.7%
CN(C(=O)c1cc2sccc2n1C)C1CCCCC1,-1.1%,99.1*,8.3%,42.3*,2.62µM*,78.7%
CCOC(=O)C1(Cc2ccc(OC)cc2)CCN(C(=O)CC2CCC(=O)N2)CC1 (stereo unspecified),0.9%,12.5,0.6%,12.3,u,-10.3%
COc1ccc(CCNC(=O)Cc2cc(OCc3ccccc3)c(OC)cc2[N+](=O)[O-])cc1OC,-4.5%,-38.0,0.2%,2.3,u,u
CCNC(=O)C1(C)CCCN1C(=O)c1cnc2ccccc2n1 (stereo unspecified),17.0%,x,x,x,x,x
CCC(=O)NCCc1nc2cc(NC(=O)c3ccc(OC)cc3)ccc2n1C,2.0%,51.8,0.0%,25.1*,x,118.6%
CCS(=O)(=O)Nc1cc(-c2nc3cccnc3s2)ccc1C,0.0%,87.2*,-13.8%,65.9*,121.2%,86.5%
Cc1cc(Br)ccc1SCC(=O)Nc1cccnc1,33.4%,-3.1,-0.2%,-4.5,u,u
CCCc1nc2oc3c(=O)[nH]cnc3c2c2c1CCCC2,-7.4%,-2.3,-1.5%,-2.4,u,5.0%
CCOC(=O)c1csc(NC(=O)c2cc3ccccc3o2)n1,4.9%,74.8*,-1.3%,55.2*,i,254.6%
Cc1cc(C(=O)CSc2nnc(-c3ccc(F)cc3)o2)c(C)n1CC1COc2ccccc2O1 (stereo unspecified),-3.0%,2.4,6.7%,-4.5,u,u
CN1C(=O)/C(=C/c2cc(C(C)(C)C)c(O)c(C(C)(C)C)c2)NC1=S,52.6%,-5.4,3.9%,24.9,u,u
CCOC(=O)C1=C(C)N(c2ccccc2)C(=O)C1,-8.2%,9.6,18.2%,-2.3,10.4µM*,-6.4%
Cc1cc([N+](=O)[O-])cc(/C=N\NC(=O)C2COc3ccccc3O2)c1O (stereo unspecified),-0.8%,-15.6,-0.5%,-1.0,u,u
C/C(=N\NC(=S)NC1CCCCC1)c1cccc(Br)c1,0.5%,-8.9,3.1%,1.3,0.465µM*,1.04µM*
Nc1nc2n(n1)C(c1cccs1)CC(c1ccccc1)N2 (stereo unspecified),50.8%,-5.5,-8.2%,-3.6,u,2.5%
COc1cc(NC(=O)c2cc(Cl)nnc2Cl)cc(OC)c1OC,4.7%,-1.8,0.5%,-1.5,u,11.7µM*
COc1ccc(N(CC(=O)N2CCN(c3ccc(F)cc3)CC2)S(=O)(=O)c2c(C)noc2C)cc1,-1.5%,0.1,-1.1%,-1.2,1.85µM*,u
O=C(CCNC(=O)N1CC(=O)Nc2ccccc21)NCc1ccc(Cl)cc1,-2.8%,x,x,x,x,x
Brc1ccc(-c2nn3c(-c4ccccn4)nnc3s2)o1,u,24.6,-5.9%,14.2*,u,-26.2%
C[C@@H]1CN([C@H](C)CO)C(=O)c2cc(NS(=O)(=O)c3ccc(F)cc3)ccc2O[C@@H]1CN(C)Cc1ccc(Cl)c(Cl)c1,-0.4%,x,0.8%,x,x,x
SMILES,AMA1 RON2 block,Shiga inhibitor,SARS PLpro yeast,CHX counter,Pf growth 96h,Pf growth 48h
CC(C)(C)c1ccc(C(=O)NCc2ccccc2)cc1,-0.1%,52.8*,0.2%,25.6*,9.28µM*,142.1%
COc1ccc(C(=O)Nc2ccc3c(c2)OCCO3)cc1[N+](=O)[O-],-6.7%,30.6*,-2.2%,17.9*,u,70.2%
CCNC(=O)/C(C#N)=C/c1c(N2CCN(c3ccccc3)CC2)nc2c(C)cccn2c1=O,-18.6%,-2.5,1.1%,-6.5,u,u
Cc1nc2c(-c3ccc(Cl)cc3)cnn2c(N)c1-c1ccc(F)cc1,29.3%,137.6*,-0.2%,63.8*,232.0%,6.1%
CCc1ccc2oc(-c3cc(N)ccc3Cl)nc2c1,-9.7%,20.8,-7.1%,14.9*,u,159.2%
Nc1nc(SCn2nnc3ccccc3c2=O)n[nH]1,-1.1%,15.9,0.6%,6.8,18.4%,8.8%
CCC(CC)c1nnc(NC(=O)c2cc(-c3ccccc3)nc3ccccc23)s1,5.6%,9.7,13.0%,0.7,u,-9.2%
O=S(=O)(Nc1nc(CN2CCOCC2)nc2sc3c(c12)CCCC3)c1cc(F)ccc1F,9.4%,1.8,-4.5%,-3.7,-2.9%,u
Cc1ccc(OC(=O)COc2ccccc2C)c(-n2nc3ccccc3n2)c1,16.7%,69.4*,13.7%,42.7*,-5.9%,i
COc1cc(-c2nnc(SCC(=O)c3cc(C)n(CC4CCCO4)c3C)o2)cc(OC)c1OC (stereo unspecified),-5.9%,+,-2.8%,64.2*,-19.1%[5.75 µM],8.28µM*
COc1ccc([N+](=O)[O-])cc1N(CC(O)CN1CCCCC1)S(=O)(=O)c1ccccc1 (stereo unspecified),-14.7%,18.9,1.1%,-2.3,-2.1%,-16.5%
COC(=O)c1cc(-c2cccc(OC)c2)on1,15.1%,8.7,-2.7%,-1.4,7.2%,48.8%
C=CCOc1ccccc1CN1CCC(Oc2ccc(C(=O)N3CCCCC3)cc2)CC1,-5.0%,-1.6,-1.3%,-3.0,10.4µM*,36.7%
O=C1CN(S(=O)(=O)c2cc(C(F)(F)F)ccc2Cl)CCN1,9.2%,x,13.4%,x,-19.6%,9.7%
Cc1c(C(=O)N2CCC3(CC2)OCCO3)sc2ncnc(N3CCN(c4ccccn4)CC3)c12,-2.4%,23.6,-2.4%,1.0,11.7µM*,u
SC(COCc1ccccc1)CN1CCN(Cc2ccc3c(c2)OCO3)CC1 (stereo unspecified),25.1µM*,-10.1,-30.2%,-4.1,8.28µM*,u
CS(=O)(=O)c1ccc2sc(NC(=O)c3cc4ccccc4o3)nc2c1,-20.1%,2.5,-1.5%,-1.8,6.1%,28.7%
Nc1c(Br)cc(Br)c(N2CCCC2=O)c1Br,5.6%,-9.0,-6.5%,2.2,u,21.7%
CN1CCN(NC(=O)Nc2cccc(F)c2)CC1,-5.9%,50.2,-8.6%,10.9*,u,13.0%
CC1CCCCC1NC(=S)Nc1ccc(SC(F)F)cc1 (stereo unspecified),-7.7%,74.8*,-27.6%,35.1*,x,-77.0%
